Numbering of substitutions follows the chain as printed. Numbers in names are those of the source.
B1: 134 (nucleosome)
DNA 1: ATCCTGGAGAATCCCGGTGCCGAGGCCGCTCAATTGGTCGTAGACAGCTCTAGCACCGCTTAAACGCACGTACGCGCTGTCCCCCGCGTTTTAACCGCCAAGGGGATTACTCCCTAGTCTCCAGGCACGTGTCAGATCAAGGCCACCTGTGAT
DNA 2: ATCACAGGTGGCCTTGATCTGACACGTGCCTGGAGACTAGGGAGTAATCCCCTTGGCGGTTAAAACGCGGGGGACAGCGCGTACGTGCGTTTAAGCGGTGCTAGAGCTGTCTACGACCAATTGAGCGGCCTCGGCACCGGGATTCTCCAGGAT
modifications: reconstituted with mouse histones H2A, H2B, H3.3 and H4
B2: 139 (nucleosome)
DNA 1: B1 DNA 1 with C138A, A139T, G141T, G142T, C144A, C146G, C147G, T148C, G149C, T150A
DNA 2: B1 DNA 2 with A4T, C5G, A6G, G7C, G8C, G10T, C12A, C13A, T15A, G16T
modifications: reconstituted with mouse histones H2A, H2B, H3.3 and H4
B3: 135 (nucleosome)
DNA 1: B1 DNA 1 with C138T, A139C, G141A, C143G, A145C, C146A
DNA 2: B1 DNA 2 with G8T, T9G, G11C, C13T, T15G, G16A
modifications: reconstituted with mouse histones H2A, H2B, H3.3 and H4
B4: 132 (nucleosome)
DNA 1: ATCCTGGAGAATCCCGGTGCCGAGGCCGCTCAATTGGTCGTAGACAGCTCTAGCACCGCTTAAACGCACGTACGCGCTGTCCCCCGCGTTTTAACCGCCAAGGGGATTACTCCCTAGTCTCCAGGCACGTGTCATCAAGGCCAATCCTGTGAT
DNA 2: ATCACAGGATTGGCCTTGATGACACGTGCCTGGAGACTAGGGAGTAATCCCCTTGGCGGTTAAAACGCGGGGGACAGCGCGTACGTGCGTTTAAGCGGTGCTAGAGCTGTCTACGACCAATTGAGCGGCCTCGGCACCGGGATTCTCCAGGAT
modifications: reconstituted with mouse histones H2A, H2B, H3.3 and H4
B5: 138 (nucleosome)
DNA 1: B1 DNA 1 with C138A, A139T, G141T, G142C, C143A, C144A, A145G, C146G, T148C, G149A
DNA 2: B4 DNA 2 with C5T, A6G, G8C, A9C, G13A, C14T, C15A, T17A, G18T, A19C
modifications: reconstituted with mouse histones H2A, H2B, H3.3 and H4
B6: 137 (nucleosome)
DNA 1: B1 DNA 1 with C138A, A139T, A140T, G141C, G142A, C143A, C144G, A145G, T148A
DNA 2: B4 DNA 2 with A6T, A9C, T10C, G12T, C14A, C15A, T17A, G18T, A19C
modifications: reconstituted with mouse histones H2A, H2B, H3.3 and H4
B7: 130 (nucleosome)
DNA 1: ATCCTGGAGAATCCCGGTGCCGAGGCCGCTCAATTGGTCGTAGACAGCTCTAGCACCGCTTAAACGCACGTACGCGCTGTCCCCCGCGTTTTAACCGCCAAGGGGATTACTCCCTAGTCTCCAGGCACGTGTTCAAGGCCAACATCCTGTGAT
DNA 2: ATCACAGGATGTTGGCCTTGAACACGTGCCTGGAGACTAGGGAGTAATCCCCTTGGCGGTTAAAACGCGGGGGACAGCGCGTACGTGCGTTTAAGCGGTGCTAGAGCTGTCTACGACCAATTGAGCGGCCTCGGCACCGGGATTCTCCAGGAT
modifications: reconstituted with mouse histones H2A, H2B, H3.3 and H4
B8: 131 (nucleosome)
DNA 1: B7 DNA 1 with T133C, C134T, A135C, G137A, C139G, A141C
DNA 2: B7 DNA 2 with T13G, G15C, C17T, T19G, G20A, A21G
modifications: reconstituted with mouse histones H2A, H2B, H3.3 and H4
B9: 127 (nucleosome)
DNA 1: ATCCTGGAGAATCCCGGTGCCGAGGCCGCTCAATTGGTCGTAGACAGCTCTAGCACCGCTTAAACGCACGTACGCGCTGTCCCCCGCGTTTTAACCGCCAAGGGGATTACTCCCTAGTCTCCAGGCACGTCAAGGCCATATACATCCTGTGAT
DNA 2: ATCACAGGATGTATATGGCCTTGACGTGCCTGGAGACTAGGGAGTAATCCCCTTGGCGGTTAAAACGCGGGGGACAGCGCGTACGTGCGTTTAAGCGGTGCTAGAGCTGTCTACGACCAATTGAGCGGCCTCGGCACCGGGATTCTCCAGGAT
modifications: reconstituted with mouse histones H2A, H2B, H3.3 and H4
B10: 129 (nucleosome)
DNA 1: B7 DNA 1 with T133C, C134A, A136G, G138C, C140A, A141T
DNA 2: B7 DNA 2 with T13A, G14T, C16G, T18C, G20T, A21G
modifications: reconstituted with mouse histones H2A, H2B, H3.3 and H4
B11: 128 (nucleosome)
DNA 1: B9 DNA 1 with C131T, A132C, G134A, C136G, A138C, T139A
DNA 2: B9 DNA 2 with A15T, T16G, G18C, C20T, T22G, G23A
modifications: reconstituted with mouse histones H2A, H2B, H3.3 and H4
B12: 17 (nucleosome)
DNA 1: B9 DNA 1 with C20T, G22A, G28A, C131G, A132T, A133C, G134A, C136A, C137T
DNA 2: B9 DNA 2 with G17A, G18T, C20T, T21G, T22A, G23C, C126T, C132T, G134A
modifications: reconstituted with mouse histones H2A, H2B, H3.3 and H4
B13: 133 (nucleosome)
DNA 1: B4 DNA 1 with T135G, C136T, A137C, G139A, C141G, A143C
DNA 2: B4 DNA 2 with T11G, G13C, C15T, T17G, G18A, A19C
modifications: reconstituted with mouse histones H2A, H2B, H3.3 and H4
B14: 15 (nucleosome)
DNA 1: ATCCTGGAGAATCCCGGTCAAGGCCACGCTCAATTGGTCGTAGACAGCTCTAGCACCGCTTAAACGCACGTACGCGCTGTCCCCCGCGTTTTAACCGCCAAGGGGATTACTCCCTAGTCTCCAGGCACGTGTCAGATATATACATCCTGTGAT
DNA 2: ATCACAGGATGTATATATCTGACACGTGCCTGGAGACTAGGGAGTAATCCCCTTGGCGGTTAAAACGCGGGGGACAGCGCGTACGTGCGTTTAAGCGGTGCTAGAGCTGTCTACGACCAATTGAGCGTGGCCTTGACCGGGATTCTCCAGGAT
modifications: reconstituted with mouse histones H2A, H2B, H3.3 and H4
B15: 16 (nucleosome)
DNA 1: B14 DNA 1 with C19T, A20C, G22A, C24G, A26C, C27A
DNA 2: B14 DNA 2 with G127T, T128G, G130C, C132T, T134G, G135A
modifications: reconstituted with mouse histones H2A, H2B, H3.3 and H4

Legend:
[1] = target: NR5A2 wild type;histone octamer (Homo sapiens;, UniProt O00482;C0HKE1;Q6ZWY9;P84244;P62806 1-541;2-130;2-126;2-136;2-103, |); experiment: SeEN-seq (EMSA of nucleosome library followed by sequencing); 0.8 uM human NR5A2; 20 mM Tris-HCl pH 7.5, 120 mM NaCl, 1 mM MgCl2, 10 uM ZnCl2, 1 mM DTT, 100 ug/ml BSA, room temperature, 30 min; 0.1 uM nucleosome library; high values mean tight binding
[2] = target: mouse Nr5a2 wild type;histone octamer (Mus musculus;, UniProt P45448;C0HKE1;Q6ZWY9;P84244;P62806 1-560;2-130;2-126;2-136;2-103, |); experiment: SeEN-seq (EMSA of nucleosome library followed by sequencing); 1.2 uM mouse Nr5a2; 20 mM Tris-HCl pH 7.5, 120 mM NaCl, 1 mM MgCl2, 10 uM ZnCl2, 1 mM DTT, 100 ug/ml BSA, room temperature, 30 min; 0.1 uM nucleosome library; high values mean tight binding

Binder	binding signal [1]	binding signal [2]
B1	5.2 log2 enrichment (bound/unbound, relative to Widom 601)	3.67 log2 enrichment (bound/unbound, relative to Widom 601)
B2	8.13 log2 enrichment (bound/unbound, relative to Widom 601)	5.56 log2 enrichment (bound/unbound, relative to Widom 601)
B3	7.68 log2 enrichment (bound/unbound, relative to Widom 601)	5.73 log2 enrichment (bound/unbound, relative to Widom 601)
B4	3.78 log2 enrichment (bound/unbound, relative to Widom 601)	3.09 log2 enrichment (bound/unbound, relative to Widom 601)
B5	7.13 log2 enrichment (bound/unbound, relative to Widom 601)	5.66 log2 enrichment (bound/unbound, relative to Widom 601)
B6	6.9 log2 enrichment (bound/unbound, relative to Widom 601)	5.78 log2 enrichment (bound/unbound, relative to Widom 601)
B7	1.7 log2 enrichment (bound/unbound, relative to Widom 601)	1.35 log2 enrichment (bound/unbound, relative to Widom 601)
B8	3.61 log2 enrichment (bound/unbound, relative to Widom 601)	3.22 log2 enrichment (bound/unbound, relative to Widom 601)
B9	4.33 log2 enrichment (bound/unbound, relative to Widom 601)	3.32 log2 enrichment (bound/unbound, relative to Widom 601)
B10	2.87 log2 enrichment (bound/unbound, relative to Widom 601)	2.23 log2 enrichment (bound/unbound, relative to Widom 601)
B11	5.29 log2 enrichment (bound/unbound, relative to Widom 601)	4.1 log2 enrichment (bound/unbound, relative to Widom 601)
B12	1.96 log2 enrichment (bound/unbound, relative to Widom 601)	1.98 log2 enrichment (bound/unbound, relative to Widom 601)
B13	4.27 log2 enrichment (bound/unbound, relative to Widom 601)	3.65 log2 enrichment (bound/unbound, relative to Widom 601)
B14	1.12 log2 enrichment (bound/unbound, relative to Widom 601)	1.33 log2 enrichment (bound/unbound, relative to Widom 601)
B15	1.52 log2 enrichment (bound/unbound, relative to Widom 601)	1.81 log2 enrichment (bound/unbound, relative to Widom 601)
